Source: PubChem (National Center for Advancing Translational Sciences (NCATS))
FMDV antiviral – foot and mouth disease virus antiviral activity; FMDV antiviral cell-based qHTS; Potency, µM (series often up to 57.9 µM), for the others: at the top dose activity change, negative = inhibition, usual class: inhibitors; 1.2% of 410,000 active; calls by dose curve; tested in HEK293T cells; note: read-out not given here; potency is the fitted concentration of half-maximal effect; % is set by controls: 0 for no effect and ±100 for the full control effect; nearly all actives have a fitted effect of over 45% in size
Shiga inhibitor – blocks Shiga toxin action in Vero cells; Vero cells, Shiga toxin protein synthesis inhibition reporter; inhibition, % at 38.7 µM; 9.2% of 290,000 active; AID 2315; in the data active = inhibition mostly above about 28%, no sharp cut-off; inactive = mostly below about 43%; note: 0% is about no effect
HCV inhibitor – inhibitors of hepatitis C virus infection; Huh7.5.1 HCVcc-Cre infection, luciferase reporter, 44 h; Potency, µM (top dose mostly 41.8 µM), without a hit: at the highest dose activity change, negative = inhibition, hits mostly inhibitors; 3.4% of 340,000 active; AID 651820; active = well fitted inhibition curve with a large enough effect; inconclusive = small, poorly fitted or top-dose-only effect, or another doubt; inactive = no such curve, though single readings can be large or run the other way; note: potency is the fitted concentration of half-maximal effect; % is set by controls: 0 for no effect and ±100 for the full control effect
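Antiviral activity was scored by luciferase reporter output from cells infected with HCVcc-Cre (~0.5 moi) in presence of compound, 44 h infection period, cells seeded 1,000/well 4 h prior.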
Marburg entry inh – blocks Marburg virus binding to or entry into cells; AID 540276; Marburg virus pseudotyped entry inhibition, cell reporter; Potency, µM (top dose mostly 37.8 µM), inactives show top-dose activity change, negative = inhibition, hits mostly inhibitors; 1.8% of 300,000 active; calls by dose curve; tested in HEK293 cells; note: potency is the fitted concentration of half-maximal effect; % is set by controls: 0 for no effect and ±100 for the full control effect
Cycloheximide cs – affects cycloheximide protein synthesis inhibition readout, counter-screen; cell reporter, cycloheximide protein synthesis inhibition counterscreen; max response, %; 12% of 300,000 active; AID 2314; in the data active = max response mostly above about 13%, no sharp cut-off; inactive = mostly below about 14%; note: read at 38.3 µM for the half of the compounds with a filed dose; 0% is about no effect
Lassa entry inh – blocks Lassa virus binding to or entry into cells | Lassa virus pseudotype entry inhibition, cell reporter | Potency, µM (series often up to 37.9 µM), inactives show at the top dose activity change, negative = inhibition, actives largely listed as inhibitors | 1.2% of 300,000 active; calls by dose curve; tested in HEK293 cells; note: potency is the fitted concentration of half-maximal effect; % is set by controls: 0 for no effect and ±100 for the full control effect; nearly all actives have a fitted effect of over 50% in size
* hit, by the source's call; ? = inconclusive; · = no result given; + = active, no number; [ ] = dose if it differs, or a comment. Sampled rows, rich in hits. Any-hit rate of the full collection: about 13%.

SMILES | FMDV antiviral | Shiga inhibitor | HCV inhibitor | Marburg entry inh | Cycloheximide cs | Lassa entry inh
CCOc1ccc(NC(=S)N2CCC(C(=O)c3ccc(OC)cc3)CC2)cc1 | 37% | · | · | · | · | ·
COc1cccc(-c2cncnc2NCCc2c[nH]c3ccc(OC)cc23)c1 | -11% | · | · | · | · | ·
COC(=O)[C@H](CCSC)NC(=O)c1cccnc1SC | 0% | 22 | 17% | · | -1 | ·
CN(CC(=O)Nc1ccccc1Cl)C(=O)COC(=O)Cc1c(F)cccc1Cl | -8% | -13 | 9% | · | -2 | ·
Cc1ccc(-c2csc(N)n2)cc1 | 36% | · | -4% | 25%[46.1 µM] | · | 16%[46.1 µM]
O=S(=O)(NC1CCc2ccccc21)c1ccc(S(=O)(=O)N2CCCC2)cc1 (stereo unspecified) | · | -6 | 11µM* | ? | -4 | ?
CC(C)(C)NC(=O)COc1ccc(-c2ccccc2)cc1 | 15% | 86* | 12% | 0% | 30* | ?
O=C(NCc1ccccc1)NC(=O)c1ccccc1F | 0% | 33* | -18% | · | 28* | ·
Cc1ccc(N/N=C(/Sc2nnnn2-c2ccccc2)C(=O)c2ccccc2)cc1 | 18% | -51 | 9% | -5% | -2 | -5%
COc1ccc(CCNCC2CCCO2)cc1 (stereo unspecified) | 0% | 24* | 12% | · | 18* | ·
CCC(C)(C)c1nnc(NC(=O)c2cccc([N+](=O)[O-])c2)s1 | 22% | 76* | 27% | ? | 14* | -16%
O=[N+]([O-])c1cc(C(F)(F)F)ccc1NCCc1c[nH]c2ccccc12 | ? | 54* | -29% | ? | 10* | -5%
COc1cccc(NC(=S)N2CCc3cc(OC)c(OC)cc3C2)c1 | -20% | -10 | -15% | -2%[46.1 µM] | 2 | ?
Cc1oc(=O)c(NC(=O)c2ccccc2)cc1C(=O)c1ccccc1 | -22% | 101* | -19% | 2% | 64* | ?
O=C(NCCO)c1nc2ccccc2s1 | 59% | 37* | 18% | 8% | 17 | 22%
Oc1cccc(CCC2CCCCN2Cc2cn[nH]c2-c2ccc3c(c2)OCO3)c1 (stereo unspecified) | -13% | -9 | -1% | ? | -2 | -3%[46.1 µM]
Cc1ccc(Sc2ccc(N3CCCC(C(=O)Nc4ccc(F)cc4)C3)nn2)cc1 (stereo unspecified) | -14% | · | · | -16%[46.1 µM] | · | ?
CC1=C[C@H]2[C@]3(O)C(C=C(CO)C[C@]2(O)C1=O)[C@@H]1C(C)(C)[C@]1(O)[C@H](O)[C@H]3C (stereo partly specified) | · | -4 | · | · | -5 | ·
Nc1ccc(C(=O)N/N=C/c2cn(Cc3ccc(F)cc3)c3ccccc23)cc1 | -20% | 107* | -17% | -20%[46.1 µM] | 33* | -22%[46.1 µM]
COC(=O)C[C@H]1c2ccc(C(F)(F)F)cc2S(=O)(=O)N1Cc1ccccc1 | 44% | · | 4% | · | · | ·
O=C(COC(=O)Cc1ccc(Br)cc1)NC1CCCC1 | -9% | · | 9% | 2%[46.1 µM] | · | 3%[46.1 µM]
CC(=O)NCCNC(=O)c1ccc(NC2=NC3CS(=O)(=O)CC3S2)cc1 (stereo unspecified) | 3% | -29 | 25% | 3%[46.1 µM] | -1 | -4%
N#C/C(=C\c1ccc(N2CCOCC2)cc1)c1ccccc1 | 32% | 19* | -28% | ? | 51* | ?
O=C(O)/C=C/C(=O)NNC(=O)c1cccc(Br)c1 | -4% | 39* | 8% | 24% | 25* | -1%
CC(OC(=O)CN1C(=O)NC2(CCCCC2C)C1=O)c1ccccc1 (stereo unspecified) | 0% | · | 7% | · | · | ·
SMILES | FMDV antiviral | Shiga inhibitor | HCV inhibitor | Marburg entry inh | Cycloheximide cs | Lassa entry inh
COc1ccc(CNC(=O)Nc2ccccc2)cc1 | 10% | 65* | 6% | · | 45* | ·
CC1=C(C)/C(=N\OS(=O)(=O)c2ccccc2)C=CC1=O | 11µM* | -15 | 13µM* | 7.9µM* | -2 | ?
Cc1ccc(-c2nc3cnccn3c2Nc2ccc3c(c2)OCCO3)o1 | 1% | 22* | -6% | 0% | 34* | 0%
CCc1noc(C)c1C(=O)OCC(=O)Nc1nc(-c2ccc(F)c(F)c2)cs1 | 14µM* | · | ? | ? | · | ?
Cc1cccc(OCC(=O)Nc2ccccc2C(F)(F)F)c1 | 25% | 81* | 16% | ? | 14 | -1%
COc1cc(OC)c(C(=O)OCC(=O)Nc2ccccc2Cl)cc1OC | -22% | -7 | -3% | 8%[46.1 µM] | 7 | 19%
COc1ccc(-n2cc(-c3ccccc3)nc2SC)cc1 | 60% | 65* | ? | · | 47* | ·
O=C(c1ccco1)c1cn(CC(=O)N2CCCCCC2)c2ccccc12 | -4% | 13 | 13% | 3% | -2 | -1%
COc1ccc(Cl)cc1NC(=O)Cn1cnc2sc(C)c(S(=O)(=O)N3CCN(c4ccccc4OC)CC3)c2c1=O | -8% | · | · | 20%[46.1 µM] | · | 3%[46.1 µM]
N#Cc1ccccc1CSc1nc(N)cc(N)n1 | -1% | -4 | 12% | 24% | -1 | 13%
COc1ccc(/C=C/C(=O)Nc2nc(C)c(C(=O)N(C)C)s2)cc1OC | -4% | -12 | -20% | ? | 1 | 4%
CC(C)C[C@H](CO)Nc1nc(Nc2cccc(Cl)c2)c2ncn(C(C)C)c2n1 | 24% | 42* | ? | · | 23* | ·
Cc1nc(-c2ccccn2)sc1C(=O)Nc1ccc(Cl)c(Cl)c1 | 6% | 128* | ? | 11% | 26* | 4%
CN(C)c1ccc(-c2nc3cnccn3c2Nc2ccc3c(c2)OCCO3)cc1 | 20% | 87* | -21% | · | 31* | ·
COC(=O)c1ccc(COc2cccnc2[N+](=O)[O-])cc1 | 14% | 35* | -6% | 3%[46.1 µM] | 24* | -7%
CSC[C@H]1CN(Cc2ccccc2)C(=O)[C@H]1CC(=O)Nc1ccccc1 | · | · | · | · | · | -8%[46.1 µM]
Cc1ccc(-c2noc(CN3C(C)CCCC3C)n2)cc1 (stereo unspecified) | 14% | -1 | 12% | · | 22* | ·
Clc1ccccc1Cc1noc(CN2CCSCC2)n1 | 12% | 40 | 14% | 16%[46.1 µM] | 12* | 9%
COc1cc(C(=S)N2CCOCC2)ccc1OC(=O)c1ccc([N+](=O)[O-])cc1[N+](=O)[O-] | -13% | -3 | -14% | · | 6 | ·
CCOC(=O)C(=C1Nc2ccccc2N1)n1c(-c2cnccn2)nc2ccccc21 | -2% | · | · | · | · | ·
c1ccc(-c2noc(CN3CCN(c4ccccc4)CC3)n2)cc1 | -9% | -5 | 0% | · | -2 | ·
Cc1c(/C=C/C(=O)c2ccc(O)cc2)cnn1C | 11% | 49* | ? | -15% | 19* | 1%
O=C(Nc1nnc(CSCc2ccc(Cl)cc2)s1)c1cccc([N+](=O)[O-])c1 | 0% | -9 | 21% | -6% | -2 | ?
O=C(Nc1ccc(Cl)cn1)c1ccc([N+](=O)[O-])o1 | 4% | 119* | ? | ? | 45* | ?
O=C(O)c1ccc(OC2CSC2)cc1 | -26% | -18 | ? | 10% | 17 | 1%
